{
  "source": "ChEMBL document CHEMBL1857833",
  "about": "“Screening and optimization of specific chemical series against human African Trypanosomiasis (HAT)”",
  "note": "Several values for one entry are separate records, joined by “and”; a condition that tells them apart may be missing. Equal values may be shown once. Screen size: about 4,400 compounds; about 390 (8.9%) showed an effect of 50% or more. The sample holds strong results, similar compounds and a random draw of the others, so the mix is not that of the screen.",
  "data": [
    {"test_system": "Trypanosoma brucei", "assay": "DNDI: Inhibition of Human African Trypanosomiasis, SBRI 427, in vitro at 2 ug.mL-1", "format": "functional", "values": [
      {"molecule": "O/N=C(\\NC1CC1)c1cccnc1Oc1ccccc1F", "% inhibition": "78%"},
      {"molecule": "O/N=C(\\NCc1cccs1)c1cccnc1OCC1CCCCC1", "% inhibition": "-4%"},
      {"molecule": "COc1ccc(Oc2ncccc2/C(=N/O)N(C)C2CCCCC2)cc1", "% inhibition": "-15%"},
      {"molecule": "Clc1ccc(-c2nc(CNCCCN3CCCC3)co2)c(Cl)c1", "% inhibition": "98%"},
      {"molecule": "CC(C)c1cccc(Oc2ccc(/C(=N/O)N(C)Cc3cccnc3)cn2)c1", "% inhibition": "99%"},
      {"molecule": "Cc1cc(C)cc(Oc2nc(C)ccc2/C(=N/O)NCC2CCCCC2)c1", "% inhibition": "14%"},
      {"molecule": "Cc1cccc(Oc2ccc(/C(=N/O)NC3CCc4ccccc43)cn2)c1", "note": "(stereo not given)", "% inhibition": "10%"},
      {"molecule": "CC(C)(C)CN/C(=N\\O)c1ccnc(Oc2ccc(F)c(Cl)c2)c1", "% inhibition": "96%"},
      {"molecule": "COc1cccc(-c2nc(CN(C)Cc3cc(OC)c(OC)c(OC)c3)co2)c1", "% inhibition": "-4%"},
      {"molecule": "CC(C)(C)CNCc1coc(-c2ccccc2Br)n1", "% inhibition": "7%"},
      {"molecule": "c1ccc2c(-c3nc(CN4CCC(N5CCCC5)CC4)co3)cccc2c1", "% inhibition": "35%"},
      {"molecule": "COCCN(/C(=N\\O)c1ccc(C)nc1OCc1ccccc1F)C(C)C", "% inhibition": "18%"},
      {"molecule": "Cc1ccccc1CN/C(=N\\O)c1cccnc1OCC(C)C", "% inhibition": "11%"},
      {"molecule": "Oc1ccc(-c2nc(CN3CCc4ccccc4C3)co2)cc1", "% inhibition": "8%"},
      {"molecule": "CCOc1ccccc1CN/C(=N\\O)c1ccc(Oc2cc(C)cc(C)c2)nc1", "% inhibition": "28%"},
      {"molecule": "CC1CCCCC1NCc1coc(-c2ccccc2Br)n1", "note": "(stereo not given)", "% inhibition": "11%"},
      {"molecule": "COc1cc(-c2nc(Cn3cnc(C)c3)co2)cc(OC)c1OC", "% inhibition": "-15%"},
      {"molecule": "O/N=C(\\NCC1CCCO1)c1ccc(Oc2cc(Cl)ccc2Cl)nc1", "note": "(stereo not given)", "% inhibition": "34%"},
      {"molecule": "Cc1cc(C)cc(CN/C(=N\\O)c2ccc(C)nc2OCc2ccccn2)c1", "% inhibition": "80%"},
      {"molecule": "COc1cc(C)ccc1Oc1nc(C)ccc1/C(=N/O)NC1CCCC1", "% inhibition": "-8%"},
      {"molecule": "CC1CCC(N/C(=N\\O)c2cccnc2Oc2ccccc2OC(C)C)CC1", "note": "(stereo not given)", "% inhibition": "98%"},
      {"molecule": "Cc1ccc(/C(=N/O)NC2CCCCC2)c(OCc2cccc(F)c2)n1", "% inhibition": "-9%"},
      {"molecule": "CCOc1ccc(-c2nc(Cn3ccnc3C(C)C)co2)cc1", "% inhibition": "10%"},
      {"molecule": "CCC(NCc1coc(-c2ccc(Br)cc2)n1)c1ccccc1", "note": "(stereo not given)", "% inhibition": "-22% and -13%"},
      {"molecule": "CC1CN(Cc2coc(-c3ccc(Cl)cc3Cl)n2)CC(C)O1", "note": "(stereo not given)", "% inhibition": "14%"},
      {"molecule": "CC(C)Oc1ccccc1Oc1ncccc1/C(=N/O)NCc1ccncc1", "% inhibition": "7%"},
      {"molecule": "Cc1cccc(-c2nc(Cn3cc(C=O)nc3C)co2)c1", "% inhibition": "1%"},
      {"molecule": "C=CCc1ccc(Oc2ncccc2/C(N)=N/O)c(OC)c1", "% inhibition": "18%"},
      {"molecule": "Cc1cc(C)cc(Oc2nc(C)ccc2/C(=N/O)N2c3ccccc3CCC2C)c1", "note": "(stereo not given)", "% inhibition": "98%"},
      {"molecule": "CCc1ccc(Oc2ncccc2/C(=N/O)NCc2ccccc2OC)cc1", "% inhibition": "99%"}
    ]}
  ]
}
